Data reported in PubChem BioAssay (NCATS).
Records with an inconclusive call do not appear. Calls of active or inactive are those of the source. Unless noted, the call rests on the fitted dose curve; in most records, active means well fitted curve in the direction sought with a large enough effect; inconclusive means small, poorly fitted or top-dose-only effect, or another doubt; inactive means no such curve, though single readings can be large; an effect the other way counts as inactive or inconclusive.

Tests used:
[1] = target: Lysosomal acid glucosylceramidase (Homo sapiens) (UniProt P04062); assay: Glucocerebrosidase-p2 (AID 348; in the data active means potency below about 10 µM; further: potency means the concentration at half of the fitted maximal effect); details: purified GBA, blue fluorogenic substrate, 40 min
Sequence of Lysosomal acid glucosylceramidase (Homo sapiens) (P04062 whole entry, looked up): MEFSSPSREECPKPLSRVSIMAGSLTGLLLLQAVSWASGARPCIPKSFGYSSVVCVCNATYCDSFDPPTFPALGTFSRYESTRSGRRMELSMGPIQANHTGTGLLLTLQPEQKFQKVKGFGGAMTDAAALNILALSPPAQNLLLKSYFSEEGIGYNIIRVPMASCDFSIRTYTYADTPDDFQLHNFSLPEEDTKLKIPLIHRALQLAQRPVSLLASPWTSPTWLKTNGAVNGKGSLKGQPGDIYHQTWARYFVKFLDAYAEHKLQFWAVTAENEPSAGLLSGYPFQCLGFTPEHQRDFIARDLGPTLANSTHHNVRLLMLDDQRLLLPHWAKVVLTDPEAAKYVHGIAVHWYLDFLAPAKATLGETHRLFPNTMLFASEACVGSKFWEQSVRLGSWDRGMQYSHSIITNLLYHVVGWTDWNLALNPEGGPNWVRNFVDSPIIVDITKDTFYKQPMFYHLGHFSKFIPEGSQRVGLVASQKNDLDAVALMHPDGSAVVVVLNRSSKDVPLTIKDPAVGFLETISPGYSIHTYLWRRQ
Outline: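 Compounds titrated from 0.6 nM upwards against 0.2 nM enzyme in pH 5.9 citric acid/KH2PO4, taurocholate, tween-20; blue fluorogenic substrate 80 uM, 40 min room temperature, stopped and read Ex 365/Em 440 for AC50.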

[2] = target: Cytochrome P450 1A2 (Homo sapiens) (UniProt P05177); assay: p450-cyp1a2 (AID 410; calls by dose curve; further: potency means the concentration at half of the fitted maximal effect); details: recombinant CYP1A2, luciferin-ME demethylation, luminescence; series mostly up to 57 µM
Sequence of Cytochrome P450 1A2 (Homo sapiens) (P05177 whole entry, looked up): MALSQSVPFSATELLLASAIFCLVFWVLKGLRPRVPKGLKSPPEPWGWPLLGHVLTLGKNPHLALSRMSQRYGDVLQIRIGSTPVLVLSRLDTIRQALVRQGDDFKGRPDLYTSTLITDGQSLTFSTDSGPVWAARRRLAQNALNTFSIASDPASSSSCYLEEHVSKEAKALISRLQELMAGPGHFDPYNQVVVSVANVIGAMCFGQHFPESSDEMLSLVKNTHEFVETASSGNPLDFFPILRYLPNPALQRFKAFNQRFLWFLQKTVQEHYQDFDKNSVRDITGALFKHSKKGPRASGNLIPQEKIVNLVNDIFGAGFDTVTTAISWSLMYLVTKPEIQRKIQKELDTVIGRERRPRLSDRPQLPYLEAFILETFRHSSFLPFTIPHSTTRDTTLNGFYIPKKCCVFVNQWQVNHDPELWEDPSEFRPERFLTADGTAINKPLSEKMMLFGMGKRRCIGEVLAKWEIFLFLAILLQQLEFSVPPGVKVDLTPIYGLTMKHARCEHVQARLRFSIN
Outline: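 Luminescent readout of luciferin formed from Luciferin-ME by human CYP1A2; data normalized against complete inhibition by 57 uM furafylline. Enzyme 20nM, substrate 100uM at Km, 100mM KPO4 buffer, 60 min reaction at room temperature.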

[3] = NFAT Signaling Pathway (AID 444; active means well fitted curve in either direction with a large enough effect, not every such curve was filed as active;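 further: carbachol stimulus at about its EC50 of 1 µM final; on the % scale 0 is the no-effect control and ±100 the full control effect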); details: Jurkat NFAT-bla M1, carbachol, beta-lactamase ratio, 5 h; at 7.69 µM (top of the series) unless noted
Outline: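 Jurkat cells carrying an NFAT-driven β-lactamase reporter and co-transfected muscarinic M1 receptor were treated with compound plus carbachol (1 uM final, an EC50 level) for 5 h at 37 °C. CCF4 loading followed for 1 h at RT; 460/530 nm ratio gave %activity.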

[4] = Stat Signaling Pathway (AID 446; active means well fitted curve in either direction with a large enough effect, not every such curve was filed as active;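 further: ME-180 cervical cancer cells given 40 pM IL-6 alongside compound; SIE-controlled beta-lactamase reporter measured as 460/530 nm FRET emission ratio; on the % scale 0 is the no-effect control and ±100 the full control effect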); details: ME-180 SIE beta-lactamase reporter, IL-6 stimulated, 5 h; at 7.69 µM (top of the series) unless noted
Outline: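 Screening format detects activators and inhibitors alike: ME-180 SIE-bla cells stimulated at 40 pM IL-6 for 5 hrs with compound, then dual-emission beta-lactamase read at 405 nm excitation.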

[5] = target: Glucocorticoid receptor (Homo sapiens) (UniProt P04150); assay: GR-GFP Redistribution (AID 450;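 active means compounds whose dose series gives a full or clear partial fitted curve of increased nuclear translocation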; further: potency means the concentration at half of the fitted maximal effect); details: U2OS GR-GFP nuclear translocation, laser cytometry, 2 h
Sequence of Glucocorticoid receptor (Homo sapiens) (P04150 whole entry, looked up, the tested form may be a part): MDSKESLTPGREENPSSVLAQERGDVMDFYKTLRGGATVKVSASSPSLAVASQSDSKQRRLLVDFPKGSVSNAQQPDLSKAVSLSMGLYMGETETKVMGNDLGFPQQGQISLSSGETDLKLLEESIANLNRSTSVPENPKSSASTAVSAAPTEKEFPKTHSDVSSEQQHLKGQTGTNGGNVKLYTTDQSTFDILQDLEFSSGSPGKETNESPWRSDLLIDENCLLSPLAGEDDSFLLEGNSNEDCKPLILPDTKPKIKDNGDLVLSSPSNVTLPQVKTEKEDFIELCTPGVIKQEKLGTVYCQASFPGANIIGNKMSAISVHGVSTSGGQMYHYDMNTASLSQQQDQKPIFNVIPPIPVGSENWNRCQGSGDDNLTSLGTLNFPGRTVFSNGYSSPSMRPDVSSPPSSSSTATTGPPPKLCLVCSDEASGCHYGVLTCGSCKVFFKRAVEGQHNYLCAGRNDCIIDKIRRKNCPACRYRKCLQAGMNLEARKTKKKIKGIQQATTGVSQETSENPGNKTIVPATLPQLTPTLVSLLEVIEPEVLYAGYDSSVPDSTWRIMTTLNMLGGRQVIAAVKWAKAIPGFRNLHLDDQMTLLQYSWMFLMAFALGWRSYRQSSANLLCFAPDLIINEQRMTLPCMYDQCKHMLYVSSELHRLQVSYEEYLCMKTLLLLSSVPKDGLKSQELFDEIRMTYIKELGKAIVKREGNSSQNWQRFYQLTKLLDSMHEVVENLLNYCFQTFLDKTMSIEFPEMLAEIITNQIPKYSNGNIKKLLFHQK

[6] = target: Glucocorticoid receptor (Homo sapiens) (UniProt P04150); assay: GR-EFC Redistribution (AID 451; calls by dose curve; further: potency means the concentration at half of the fitted maximal effect); details: CHO-K1 GR-EFC translocation, beta-gal luminescence, 2 h
Outline: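 CHO-K1 cells stably expressing nuclear-localized β-gal enzyme acceptor and GR fused C-terminally to the enzyme donor fragment; ligand-driven nuclear translocation restores β-gal by complementation. Compounds titrated up to 46 uM final, 2 h at 37 °C; luminescence read.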

[7] = target: Mitogen-activated protein kinase 10 (Mus musculus) (UniProt Q61831); assay: JNK3 AlphaScreen Assay (AID 530; active means well fitted curve in either direction with a large enough effect, not every such curve was filed as active;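 further: kinase came from lysate of stimulated human HepG2 cells; signal reports phosphorylation of biotinylated GST-cJun 1-79 at Ser73 with 10 µM ATP; on the % scale 0 is the no-effect control and ±100 the full control effect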); details: JNK3 lysate, c-Jun phosphorylation; series mostly up to 57.1 µM
Outline: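 Inhibitors reduce antibody binding to phosphorylated biotin-cJun, lowering AlphaScreen luminescence. Lysates from HepG2 cells pre-activated by IL-1beta plus TNF-alpha supplied JNK3; compounds were titrated.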

[8] = target: 3',5'-cyclic-AMP phosphodiesterase 4B (Homo sapiens) (UniProt Q07343); assay: qHTS Assay for Inhibitors of PDE-IV (AID 607; active means well fitted activation curve with a large enough effect in the main read-out, with a control signal flat, not every such curve was filed as active; further: % of control where 0% means no effect); details: HEK293 ACTOne CNG channel cells, membrane potential fluorescence; series mostly up to 22.9 µM
Sequence of 3',5'-cyclic-AMP phosphodiesterase 4B (Homo sapiens) (Q07343 whole entry, looked up): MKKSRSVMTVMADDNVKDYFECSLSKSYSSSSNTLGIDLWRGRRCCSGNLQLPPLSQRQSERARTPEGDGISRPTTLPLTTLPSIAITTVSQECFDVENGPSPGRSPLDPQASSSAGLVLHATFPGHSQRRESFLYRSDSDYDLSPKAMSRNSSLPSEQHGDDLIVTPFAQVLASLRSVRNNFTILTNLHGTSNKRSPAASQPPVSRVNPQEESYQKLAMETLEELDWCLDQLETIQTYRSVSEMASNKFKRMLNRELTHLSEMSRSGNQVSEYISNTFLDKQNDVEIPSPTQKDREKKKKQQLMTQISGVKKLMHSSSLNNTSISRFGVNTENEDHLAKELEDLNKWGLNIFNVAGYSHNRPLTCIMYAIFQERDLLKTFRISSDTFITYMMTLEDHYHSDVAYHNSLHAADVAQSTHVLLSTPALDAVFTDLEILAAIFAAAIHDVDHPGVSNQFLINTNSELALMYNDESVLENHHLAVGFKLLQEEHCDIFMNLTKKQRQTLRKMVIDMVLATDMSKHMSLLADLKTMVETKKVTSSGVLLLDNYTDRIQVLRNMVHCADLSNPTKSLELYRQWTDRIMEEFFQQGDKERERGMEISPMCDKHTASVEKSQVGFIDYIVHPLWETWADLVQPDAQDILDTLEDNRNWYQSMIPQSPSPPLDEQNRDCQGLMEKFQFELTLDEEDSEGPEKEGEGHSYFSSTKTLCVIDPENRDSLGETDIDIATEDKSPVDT
Outline: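 The readout is membrane depolarisation from a cAMP-sensing CNG channel, detected with a potential dye at ex 535/em 590. Cells were HEK293-derived (endogenous PDE-IV) at 1000 cells/well, titrated up to 22.9 uM final.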

[9] = target: Cytochrome P450 3A4 (Homo sapiens) (UniProt P08684); assay: qHTS Assay for Activators of Cytochrome P450 3A4 (AID 885); details: recombinant CYP3A4, Luciferin-PPXE luminescence, 60 min; series mostly up to 57.1 µM; further: nearly all actives have a fitted effect of over 65% in size
Sequence of Cytochrome P450 3A4 (Homo sapiens) (P08684 whole entry, looked up): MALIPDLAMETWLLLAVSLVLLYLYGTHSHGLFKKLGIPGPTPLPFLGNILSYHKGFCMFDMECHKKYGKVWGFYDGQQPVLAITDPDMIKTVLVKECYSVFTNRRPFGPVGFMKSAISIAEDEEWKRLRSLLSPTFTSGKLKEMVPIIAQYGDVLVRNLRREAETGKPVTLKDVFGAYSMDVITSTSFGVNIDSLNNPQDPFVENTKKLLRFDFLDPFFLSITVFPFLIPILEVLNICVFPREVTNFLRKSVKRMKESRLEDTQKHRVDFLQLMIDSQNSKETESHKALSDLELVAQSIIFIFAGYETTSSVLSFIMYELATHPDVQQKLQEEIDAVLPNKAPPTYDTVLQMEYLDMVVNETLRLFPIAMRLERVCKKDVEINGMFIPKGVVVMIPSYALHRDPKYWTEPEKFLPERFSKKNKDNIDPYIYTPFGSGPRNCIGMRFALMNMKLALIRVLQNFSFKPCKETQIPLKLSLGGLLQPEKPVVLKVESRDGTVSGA
Outline: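 Steps: enzyme/substrate mix dispensed; compound added, 10 min RT; NADPH regeneration solution added, 60 min RT; luciferin detection buffer stops reaction; 20 min later luminescence measured.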

[10] = target: Cytochrome P450 2C19 (Homo sapiens) (UniProt P33261); assay: qHTS Assay for Inhibitors and Substrates of Cytochrome P450 2C19 (AID 899); details: recombinant CYP2C19, luciferin-H EGE luminescence; series mostly up to 57.1 µM; further: potency means the concentration at half of the fitted maximal effect; nearly all actives have a fitted effect of over 60% in size
Sequence of Cytochrome P450 2C19 (Homo sapiens) (P33261 whole entry, looked up): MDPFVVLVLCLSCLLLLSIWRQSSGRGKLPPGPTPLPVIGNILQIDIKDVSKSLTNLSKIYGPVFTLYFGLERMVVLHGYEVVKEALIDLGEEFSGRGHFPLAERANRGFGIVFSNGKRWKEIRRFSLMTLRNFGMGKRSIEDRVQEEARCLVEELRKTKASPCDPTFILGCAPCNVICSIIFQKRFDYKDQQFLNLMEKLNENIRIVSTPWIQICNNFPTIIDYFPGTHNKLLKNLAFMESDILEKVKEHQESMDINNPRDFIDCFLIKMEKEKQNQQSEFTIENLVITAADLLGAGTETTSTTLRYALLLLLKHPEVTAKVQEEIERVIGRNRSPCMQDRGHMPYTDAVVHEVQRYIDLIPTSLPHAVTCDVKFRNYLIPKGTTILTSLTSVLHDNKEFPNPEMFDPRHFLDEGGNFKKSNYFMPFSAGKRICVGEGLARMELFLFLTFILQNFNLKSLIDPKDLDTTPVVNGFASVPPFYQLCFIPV
Outline: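 Human CYP2C19 (5nM) with Luciferin-H EGE at 10uM (its KM) in 50mM KPO4 was preincubated with compound for 10 min at 37C. NADPH regeneration started a 60 min 37C reaction. Luciferin was read by luminescence, normalized to 57uM ketoconazole.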

[11] = target: Dual specificity protein kinase CLK4 (Homo sapiens) (UniProt Q9HAZ1); assay: qHTS Assay for Inhibitors of CDC-like Kinase 4 (ADP-FP Assay) (AID 1795); details: Transcreener ADP fluorescence polarization; series mostly up to 50 µM; further: nearly all actives have a fitted effect of over 60% in size; further: potency means the concentration at half of the fitted maximal effect
Sequence of Dual specificity protein kinase CLK4 (Homo sapiens) (Q9HAZ1 whole entry, looked up): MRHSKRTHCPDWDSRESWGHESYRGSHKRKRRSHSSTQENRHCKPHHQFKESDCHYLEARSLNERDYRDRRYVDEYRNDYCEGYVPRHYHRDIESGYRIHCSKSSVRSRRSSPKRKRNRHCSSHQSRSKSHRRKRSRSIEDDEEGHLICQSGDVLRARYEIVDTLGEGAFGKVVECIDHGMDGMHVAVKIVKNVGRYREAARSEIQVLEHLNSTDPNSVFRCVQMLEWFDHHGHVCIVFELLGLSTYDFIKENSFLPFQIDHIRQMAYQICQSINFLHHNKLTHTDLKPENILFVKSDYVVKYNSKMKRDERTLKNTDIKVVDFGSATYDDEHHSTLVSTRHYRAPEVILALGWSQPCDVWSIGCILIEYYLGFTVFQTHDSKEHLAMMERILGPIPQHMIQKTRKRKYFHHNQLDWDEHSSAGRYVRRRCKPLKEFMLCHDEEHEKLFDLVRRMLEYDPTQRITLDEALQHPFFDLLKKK
Outline: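 Recombinant Clk4 (6.25 nM) phosphorylated 100 uM RS repeat peptide with 1 uM ATP in 25 mM Tris pH 7.5, 10 mM MgCl2, 0.5 mM EGTA, 2.5 mM DTT, 0.01% Triton X-100 for 1 h. ADP was detected by Transcreener ADP2 competitive fluorescence polarization after 30 min at room temperature.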

[12] = target: Ubiquitin carboxyl-terminal hydrolase 1 (Homo sapiens) (UniProt O94782); assay: Inhibitors of USP1/UAF1: Pilot qHTS (AID 504865); details: purified USP1/UAF1, Ub-rhodamine cleavage fluorescence; series mostly up to 54.9 µM;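 further: rhodamine fluorescence freed from ubiquitin-rhodamine substrate followed over time; top concentration of the series differs between compounds; on the % scale 0 is the no-effect control and ±100 the full control effect; nearly all actives have a fitted effect of over 35% in size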
Sequence of Ubiquitin carboxyl-terminal hydrolase 1 (Homo sapiens) (O94782 whole entry, looked up): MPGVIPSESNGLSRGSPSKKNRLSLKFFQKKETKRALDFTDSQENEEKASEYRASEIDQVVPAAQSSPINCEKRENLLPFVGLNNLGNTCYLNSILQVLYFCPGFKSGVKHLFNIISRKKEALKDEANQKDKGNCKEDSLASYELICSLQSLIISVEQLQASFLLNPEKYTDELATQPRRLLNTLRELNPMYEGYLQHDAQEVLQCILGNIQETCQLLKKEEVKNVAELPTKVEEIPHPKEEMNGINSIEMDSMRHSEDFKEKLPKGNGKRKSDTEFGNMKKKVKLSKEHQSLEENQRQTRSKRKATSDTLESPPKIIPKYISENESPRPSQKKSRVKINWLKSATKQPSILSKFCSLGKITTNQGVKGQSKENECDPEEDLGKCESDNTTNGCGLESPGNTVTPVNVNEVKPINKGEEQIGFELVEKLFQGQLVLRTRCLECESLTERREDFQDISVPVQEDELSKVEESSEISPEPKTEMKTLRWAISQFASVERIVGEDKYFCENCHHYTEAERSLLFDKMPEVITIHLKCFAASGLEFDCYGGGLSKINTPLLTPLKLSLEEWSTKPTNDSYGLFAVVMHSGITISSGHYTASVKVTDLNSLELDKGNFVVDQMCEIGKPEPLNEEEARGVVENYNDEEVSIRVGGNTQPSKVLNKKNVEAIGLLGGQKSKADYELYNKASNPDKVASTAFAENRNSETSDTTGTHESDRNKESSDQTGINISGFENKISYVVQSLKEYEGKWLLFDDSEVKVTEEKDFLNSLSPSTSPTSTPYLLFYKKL
Outline: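 USP1/UAF1 complex at 1 nM preincubated 15 min at room temperature with compound, then Ub-Rho substrate added at 150 nM final. Fluorescence (480/540 nm) read kinetically in 50 mM HEPES pH 7.8, 0.5 mM EDTA, 1 mM TCEP, 0.1 mg/ml BSA, 0.01% Tween-20.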

[13] = Primary qHTS for small molecule stabilizers of the endoplasmic reticulum resident proteome: Secreted ER Calcium Modulated Protein (SERCaMP) assay (AID 1508630); details: SH-SY5Y GLuc-SERCaMP (Gaussia luciferase released on ER calcium loss) secretion, thapsigargin, luminescence; series mostly up to 38.4 µM; further: on the % scale 0 is the no-effect control and ±100 the full control effect
Outline: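 GLuc-SERCaMP-expressing SH-SY5Y cells, pretreated 16 h with compound, are challenged with thapsigargin to empty ER calcium stores; after 4 h, coelenterazine is added directly to the medium and luminescence is imaged.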

[14] = AP1 Signaling Pathway (AID 357; active means well fitted curve in either direction with a large enough effect, not every such curve was filed as active); details: ME-180 AP-1-bla reporter, EGF-induced, beta-lactamase ratio, 5 h; at 7.69 µM (top of the series) unless noted
Outline: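 In this screen, ME-180 cells in Opti-MEM with 0.5% dialyzed FBS received EC50 EGF and compound titrations for 5 h. AP-1 reporter beta-lactamase was detected via CCF4 ratio, giving AC50 for positive and negative modulators.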

[15] = target: Cytochrome P450 3A4 (Homo sapiens) (UniProt P08684); assay: qHTS Assay for Inhibitors and Substrates of Cytochrome P450 3A4 (AID 884); details: recombinant CYP3A4, Luciferin-PPXE luminescence; series mostly up to 57.1 µM; further: potency means the concentration at half of the fitted maximal effect; nearly all actives have a fitted effect of over 50% in size
Outline: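 20 nM human CYP3A4 with 25 uM Luciferin-PPXE (at KM) in 200 mM KPO4, preincubated 10 min with compound; NADPH regeneration started a 60 min RT reaction. Luciferin detected by luminescence, normalized to 57 uM ketoconazole as full inhibition.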

[16] = target: Cytochrome P450 2D6 (Homo sapiens) (UniProt P10635); assay: qHTS Assay for Inhibitors and Substrates of Cytochrome P450 2D6 (AID 891); details: recombinant CYP2D6, luciferin-ME EGE luminescence; series mostly up to 57.1 µM; further: potency means the concentration at half of the fitted maximal effect; nearly all actives have a fitted effect of over 60% in size
Outline: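 Human CYP2D6 (5 nM) with 30 uM Luciferin-ME EGE (at Km) in 100 mM KPO4, compound preincubated 10 min, then NADPH regeneration system for 60 min at room temperature. Luciferin read by luminescence; normalized to 1.43 uM quinidine.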

[17] = qHTS Assay for Identification of Small Molecule Agonists for Hypoxia Response Element Signaling Pathway (AID 914; active means well fitted activation curve with a large enough effect in the signal ratio, with a control signal flat, not every such curve was filed as active; the % refers to the signal ratio; further: % of control where 0% means no effect); details: ME-180 (cervical carcinoma) HRE-bla reporter, beta-lactamase ratio, CoCl2, 17 h; activation: hits give high values
Outline: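 Positive modulation of EC50 CoCl2-induced hypoxia response element signaling is measured in ME-180 cells with a beta-lactamase reporter. Compounds are titrated, incubation runs 17 hours, and %Activity derives from the blue/green ratio.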

Clc1ccccc1-c1nccc(NCCN2CCOCC2)n1
inactive: Potency [1] > 11.4 µM | activity change, negative = inhibition [3] 3.47% | activity, negative = inhibition [4] 5.58% | Potency [5] > 46 µM | Potency [6] > 46 µM | Potency [7] | Potency [8] | Potency [9] | Potency [11] | Potency [12] | outcome [13]
active: Potency [2] 2 µM | Potency [10] 5.01 µM

COc1ccccc1-c1nc(NCc2cccs2)c2ccccc2n1
inactive: Potency [1] > 11.4 µM | activity change, negative = inhibition [3] -14.6% | activity, negative = inhibition [4] 21.2% | Potency [5] > 46 µM | Potency [6] > 46 µM | Potency [7] | Potency [9] | Potency [11] | outcome [13]
active: Potency [2] 0.631 µM

CN(Cc1ccco1)c1ncncc1-c1ccc2c(c1)OCO2
inactive: Potency [1] > 11.4 µM | activity change, negative = inhibition [14] 1.93% | activity, negative = inhibition [4] -2.55% | Potency [6] > 46 µM | Potency [7] | Potency [9] | activation [17] 4.7% | Potency [11] | outcome [13]
active: Potency [2] 0.2 µM | Potency [15] 1.26 µM | Potency [16] 1.26 µM | Potency [10] 0.126 µM

CN(Cc1ccco1)c1nc(-c2ccc3c(c2)OCO3)nc2ccccc12
inactive: Potency [1] > 11.4 µM | activity change, negative = inhibition [14] 17% | activity, negative = inhibition [4] 1.32% | Potency [5] > 46 µM | Potency [6] > 46 µM | Potency [7] | Potency [9] | Potency [11] | Potency [12] | outcome [13]
active: Potency [2] 0.501 µM | Potency [15] 1.58 µM | Potency [10] 7.94 µM

COc1ccc2[nH]cc(CCNc3cc(-c4c(C)noc4C)ncn3)c2c1
inactive: Potency [1] > 11.4 µM | activity change, negative = inhibition [14] 8.05% | activity change, negative = inhibition [3] 0.421% | activity, negative = inhibition [4] -0.948% | Potency [6] > 46 µM | Potency [7] | Potency [8] | Potency [11] | Potency [12] | outcome [13]

c1ccc(CNc2nc(-c3ccoc3)nc3ccccc23)cc1
inactive: Potency [1] > 2.29 µM | activity change, negative = inhibition [14] -9.34% | activity change, negative = inhibition [3] -7.24% | activity, negative = inhibition [4] 12.7% | Potency [5] > 46 µM | Potency [6] > 46 µM | Potency [7] | Potency [9] | Potency [11] | Potency [12] | outcome [13]
active: Potency [2] 0.631 µM

O=c1c(-c2cccs2)nc2cncnc2n1-c1ccccc1
active: Potency [2] 12.6 µM | Potency [10] 6.31 µM
inactive: Potency [1] > 11.4 µM | activity change, negative = inhibition [14] -11.2% | activity change, negative = inhibition [3] -9.03% | activity, negative = inhibition [4] -0.182% | Potency [5] > 9.22 µM | Potency [6] > 46 µM | Potency [7] | Potency [11] | Potency [12] | outcome [13]

COc1cccc(-c2cncnc2NCc2cccs2)c1
active: Potency [2] 1.26 µM | Potency [15] 1.58 µM | Potency [10] 0.631 µM
inactive: Potency [1] > 11.4 µM | activity change, negative = inhibition [14] -25% | activity change, negative = inhibition [3] 9.12% | activity, negative = inhibition [4] -6.14% | Potency [5] > 46 µM | Potency [6] > 46 µM | Potency [7] | Potency [9] | Potency [11] | Potency [12] | outcome [13]

c1csc(CNc2nc(-c3ccc4c(c3)OCO4)nc3ccccc23)c1
inactive: Potency [1] > 11.4 µM | activity change, negative = inhibition [14] 0.483% | activity, negative = inhibition [4] -13.1% | Potency [5] > 46 µM | Potency [6] > 46 µM | Potency [7] | Potency [9] | Potency [11] | outcome [13]
active: Potency [2] 0.794 µM | Potency [10] 3.16 µM

COc1ccc2[nH]cc(CCNc3ccnc(-c4ccccc4C)n3)c2c1
inactive: activity change, negative = inhibition [14] -8.02% | activity change, negative = inhibition [3] 8.54% | activity, negative = inhibition [4] -1.84% | Potency [5] > 46 µM | Potency [6] > 46 µM | Potency [7] | Potency [8] | Potency [9] | Potency [11] | Potency [12] | outcome [13]
active: Potency [2] 0.316 µM | Potency [15] 3.16 µM | Potency [16] 2.51 µM | Potency [10] 2.51 µM

CN(Cc1ccco1)c1cc(-c2cccnc2)ncn1
active: Potency [2] 0.316 µM
inactive: Potency [1] > 11.4 µM | activity change, negative = inhibition [14] 11.4% | activity change, negative = inhibition [3] -0.973% | Potency [5] > 46 µM | Potency [6] > 46 µM | Potency [7] | Potency [8] | Potency [9] | Potency [11] | Potency [12] | outcome [13]

CN(C)C(=O)c1ccc(-c2ccc3ncnc(N(C)Cc4ccco4)c3c2)cc1
inactive: Potency [1] > 11.4 µM | activity change, negative = inhibition [3] 8.43% | activity, negative = inhibition [4] -9.98% | Potency [5] > 46 µM | Potency [6] > 46 µM | Potency [7] | Potency [12] | outcome [13]
active: Potency [11] 7.08 µM

N#Cc1cccc(-c2cncnc2NCCc2cnc[nH]2)c1
inactive: Potency [1] > 11.4 µM | activity change, negative = inhibition [14] -12% | activity change, negative = inhibition [3] 4.36% | activity, negative = inhibition [4] -1.18% | Potency [5] > 46 µM | Potency [6] > 46 µM | Potency [7] | Potency [8] | Potency [11] | Potency [12] | outcome [13]

COCCn1c(=O)c(-c2cccc(C#N)c2)nc2cnc(Nc3ccccc3)nc21
inactive: Potency [1] > 11.4 µM | activity change, negative = inhibition [14] -6.21% | activity change, negative = inhibition [3] 3.3% | activity, negative = inhibition [4] -15.6% | Potency [5] > 9.22 µM | Potency [7] | Potency [8] | Potency [11] | Potency [12] | outcome [13]
active: Potency [2] 2.51 µM
